Experimental data reported in PubChem BioAssay (NCI).
This is part of a sample that, as a whole, favours compounds with a hit. Of some 79,000 tested, about 15% had one in any assay. The source made the active and inactive calls. Rule as the data show it: active = growth inhibition above about 70%; inactive = the rest.

How the values were obtained:
[1] = NCI Yeast Anticancer Drug Screen. Data for the rad52 strain (AID 147);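 also: 0% = growth of vehicle-treated control cultures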; details: S. cerevisiae rad52 mutant growth inhibition, active compounds read high
How it was run: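 Measured: yeast growth inhibition. System: strain with a defined DNA damage repair alteration. Reference: vehicle-treated control cultures.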

[2] = NCI Yeast Anticancer Drug Screen. Data for the wt1 strain (AID 149);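 also: 0% = growth of vehicle-treated wt1 cultures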; details: S. cerevisiae wt1 strain (SPY 50644) growth inhibition, active compounds read high
How it was run: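 Vehicle-normalised growth inhibition; strain wt1; compound exposure.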

[3] = NCI Yeast Anticancer Drug Screen. Data for the rad50EPP+ strain (AID 151);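 also: 0% = growth of vehicle-treated control cultures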; details: S. cerevisiae rad50 mutant strain, active compounds read high
How it was run: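 One strain with a rad50 alteration (rad50EPP+) was compound-treated, its growth then compared to that of vehicle controls.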

[4] = NCI Yeast Anticancer Drug Screen. Data for the mgt1 strain (AID 153); details: S. cerevisiae mgt1 mutant growth inhibition, active compounds read high
How it was run: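 After exposure of the mgt1 yeast mutant to compound, growth was measured and reported as inhibition compared with vehicle controls.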

[5] = NCI Yeast Anticancer Drug Screen. Data for the rad50 strain (AID 155);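 also: 0% = growth of vehicle-only cultures of the same strain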; details: S. cerevisiae rad50 strain growth inhibition, active compounds read high
How it was run: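 A DNA repair-deficient yeast mutant serves as the test organism; compound-induced growth inhibition is calculated against vehicle-treated cells.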

[6] = NCI Yeast Anticancer Drug Screen. Data for the mec2-1 strain (AID 157); details: S. cerevisiae mec2-1 strain, active compounds read high
How it was run: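 Test agents were screened against the mec2-1 yeast strain, with defined DNA repair or cell cycle alteration. Growth was scored as inhibition against vehicle-only controls.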

[7] = NCI Yeast Anticancer Drug Screen. Data for the rad14 strain (AID 159);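 also: 0% = growth of vehicle-treated control cultures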; details: S. cerevisiae rad14 strain growth inhibition, active compounds read high
How it was run: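 Vehicle-treated cultures served as the baseline for growth inhibition of a DNA repair-mutant yeast strain exposed to each compound.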

[8] = NCI Yeast Anticancer Drug Screen. Data for the sgs1 mgt1 strain (AID 161);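 also: 0% = growth of cultures given vehicle only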; details: S. cerevisiae sgs1 mgt1 strain, active compounds read high
How it was run: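 Genetically altered yeast, compound exposure, growth inhibition relative to vehicle.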

[9] = NCI Yeast Anticancer Drug Screen. Data for the CLN2oe strain (AID 163);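 also: 0% = growth of vehicle-only control cultures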; details: S. cerevisiae CLN2oe strain, active compounds read high
How it was run: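 Here, growth inhibition in a cell-cycle-altered yeast strain after compound exposure was quantified against vehicle control growth.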

[10] = NCI Yeast Anticancer Drug Screen. Data for the cln2 rad14 strain (AID 165);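 also: 0% = growth equal to vehicle treated cultures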; details: S. cerevisiae cln2 rad14 strain, active compounds read high
How it was run: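 Growth of compound-exposed yeast (cln2 rad14 genotype) measured and expressed as inhibition relative to vehicle.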

[11] = NCI Yeast Anticancer Drug Screen. Data for the bub3 strain (AID 167); details: S. cerevisiae bub3 mutant strain, active compounds read high
How it was run: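 Inhibition values come from growth of compound-treated mutant yeast normalised to vehicle-treated controls.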

[12] = NCI Yeast Anticancer Drug Screen. Data for the wt2 strain (AID 169);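 also: 0% = growth of vehicle-treated yeast cultures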; details: S. cerevisiae wt2 strain growth inhibition, active compounds read high
How it was run: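 Genetically defined yeast strains from a DNA-repair/cell-cycle panel were used. Compound-exposed yeast growth was measured, and the inhibition was calculated relative to vehicle treatment.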

[13] = NCI Yeast Anticancer Drug Screen. Data for the mlh1 strain (AID 171);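 also: 0% = growth of vehicle-treated control cultures of the same strain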; details: S. cerevisiae mlh1 strain growth inhibition, active compounds read high
How it was run: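 Here the genetically defined yeast mutant is grown with each compound, and the extent to which its growth falls below that of vehicle-exposed cells is reported.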

[14] = NCI Yeast Anticancer Drug Screen. Data for the sgs1 strain (AID 173);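 also: 0% = growth of vehicle-only control cultures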; details: S. cerevisiae sgs1 mutant, active compounds read high
How it was run: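 Relative growth inhibition, referenced to vehicle, was determined in a yeast strain with a defined alteration affecting DNA damage repair or cell cycle control after compound exposure.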

[15] = NCI Yeast Anticancer Drug Screen. Data for the mlh1 rad18 strain (AID 175); details: S. cerevisiae mlh1 rad18 strain growth inhibition, active compounds read high
How it was run: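 In this whole-cell yeast screen, a strain with altered DNA damage repair is challenged with compound, and its growth is measured against matched vehicle-treated controls.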

[16] = NCI Yeast Anticancer Drug Screen. Data for the rad18 strain (AID 177); details: S. cerevisiae rad18 mutant growth inhibition, active compounds read high
How it was run: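 Screen uses a yeast strain with a defined lesion in DNA damage repair; compound effect is read as loss of growth compared to untreated vehicle cultures.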

[17] = at 5.0 µM (retest, dose inferred, filed as 0.5)
[18] = at 50.0 µM (retest, dose inferred, filed as 5.0)

Measured: growth inhibition

Cc1cc(Cl)nc2nc(Cl)c(N)cc12
inactive: [1]; at 1.2 µM -8% | [1]; at 3.7 µM -3% | [1]; at 11.0 µM -10% | [1]; at 33.0 µM 16% | [1]; at 100.0 µM 69% | [2]; at 1.2 µM -16% | [2]; at 3.7 µM -7% | [2]; at 11.0 µM -2% | [2]; at 33.0 µM 2% | [2]; at 100.0 µM 27% | [3]; at 1.2 µM -17% | [3]; at 3.7 µM -17% | [3]; at 11.0 µM -13% | [3]; at 33.0 µM 0% | [3]; at 100.0 µM 49% | [4]; at 1.2 µM -14% | [4]; at 3.7 µM -12% | [4]; at 11.0 µM -9% | [4]; at 33.0 µM 20% | [5]; at 1.2 µM -4% | [5]; at 3.7 µM -18% | [5]; [17] 11% | [5]; at 11.0 µM -4% | [5]; at 33.0 µM 8% | [5]; [18] 55% | [5]; at 50.0 µM 38.6% | [5]; at 100.0 µM 51% | [6]; at 1.2 µM -13% | [6]; at 3.7 µM -17% | [6]; [17] 7% | [6]; at 11.0 µM -7% | [6]; at 33.0 µM 32% | [6]; [18] 62% | [6]; at 50.0 µM 62.9% | [6]; at 100.0 µM 44% | [7]; at 1.2 µM 1% | [7]; at 3.7 µM 2% | [7]; at 11.0 µM 1% | [7]; at 33.0 µM 28% | [8]; [17] -11% | [8]; [18] 55% | [9]; at 1.2 µM 4% | [9]; at 3.7 µM 1% | [9]; at 11.0 µM 5% | [9]; at 33.0 µM 6% | [9]; at 100.0 µM 54% | [10]; [17] 29% | [10]; [18] 42% | [10]; at 50.0 µM 22.6% | [11]; at 1.2 µM -20% | [11]; at 3.7 µM -2% | [11]; [17] -24% | [11]; at 11.0 µM -4% | [11]; at 33.0 µM 1% | [11]; [18] 30% | [11]; at 50.0 µM 48.2% | [11]; at 100.0 µM 67% | [12]; at 1.2 µM -22% | [12]; at 3.7 µM -16% | [12]; at 11.0 µM -24% | [12]; at 33.0 µM 21% | [13]; at 1.2 µM -16% | [13]; at 3.7 µM -2% | [13]; at 11.0 µM -2% | [13]; at 33.0 µM 14% | [14]; at 1.2 µM -2% | [14]; at 3.7 µM -6% | [14]; at 11.0 µM -1% | [14]; at 33.0 µM 13% | [14]; at 100.0 µM 63% | [15]; [17] 11% | [16]; at 1.2 µM -29% | [16]; at 3.7 µM -24% | [16]; at 11.0 µM -10% | [16]; at 33.0 µM 35%
active: [4]; at 100.0 µM 87% | [7]; at 100.0 µM 78% | [8]; at 50.0 µM 73.5% | [12]; at 100.0 µM 94% | [13]; at 100.0 µM 80% | [15]; [18] 84% | [16]; at 100.0 µM 80%

COc1ccc2c(c1)[nH]c1c(/C=C/c3ccccc3)nccc12
active: [1]; at 100.0 µM 97% | [2]; at 100.0 µM 97% | [3]; at 100.0 µM 78% | [4]; at 33.0 µM 94% | [4]; at 100.0 µM 98% | [5]; at 33.0 µM 78% | [5]; [18] 93% | [5]; at 50.0 µM 89.5% | [5]; at 100.0 µM 96% | [6]; at 33.0 µM 75% | [6]; [18] 93% | [6]; at 50.0 µM 92.1% | [6]; at 100.0 µM 98% | [7]; at 33.0 µM 71% | [7]; at 100.0 µM 97% | [8]; [18] 80% | [8]; at 50.0 µM 92.5% | [9]; at 100.0 µM 98% | [10]; [18] 74% | [10]; at 50.0 µM 70.7% | [11]; [18] 82% | [11]; at 50.0 µM 87.8% | [11]; at 100.0 µM 98% | [12]; at 100.0 µM 97% | [13]; at 100.0 µM 96% | [14]; at 33.0 µM 78% | [14]; at 100.0 µM 97% | [15]; [18] 95% | [15]; at 50.0 µM 89.5% | [16]; at 100.0 µM 97%
inactive: [1]; at 1.2 µM 9% | [1]; at 3.7 µM -8% | [1]; at 11.0 µM -2% | [1]; at 33.0 µM 50% | [2]; at 1.2 µM -34% | [2]; at 3.7 µM -32% | [2]; at 11.0 µM -18% | [2]; at 33.0 µM 41% | [3]; at 1.2 µM 0% | [3]; at 3.7 µM 7% | [3]; at 11.0 µM 13% | [3]; at 33.0 µM 46% | [4]; at 1.2 µM 9% | [4]; at 3.7 µM 3% | [4]; at 11.0 µM 18% | [5]; at 1.2 µM 31% | [5]; at 3.7 µM 29% | [5]; [17] 44% | [5]; at 11.0 µM 23% | [6]; at 1.2 µM -9% | [6]; at 3.7 µM -6% | [6]; [17] 42% | [6]; at 11.0 µM 1% | [7]; at 1.2 µM -29% | [7]; at 3.7 µM -25% | [7]; at 11.0 µM -22% | [8]; [17] -28% | [9]; at 1.2 µM -15% | [9]; at 3.7 µM -23% | [9]; at 11.0 µM -38% | [9]; at 33.0 µM 63% | [10]; [17] 40% | [11]; at 1.2 µM 12% | [11]; at 3.7 µM 19% | [11]; [17] -24% | [11]; at 11.0 µM 27% | [11]; at 33.0 µM 48% | [12]; at 1.2 µM -36% | [12]; at 3.7 µM -29% | [12]; at 11.0 µM -30% | [12]; at 33.0 µM 68% | [13]; at 1.2 µM -42% | [13]; at 3.7 µM -36% | [13]; at 11.0 µM -35% | [13]; at 33.0 µM 68% | [14]; at 1.2 µM 2% | [14]; at 3.7 µM -7% | [14]; at 11.0 µM -3% | [15]; [17] 29% | [16]; at 1.2 µM 11% | [16]; at 3.7 µM 0% | [16]; at 11.0 µM 6% | [16]; at 33.0 µM 67%

COc1cc2c(cc1C[N+](C)(C)CSc1ccccc1)-c1ccccc1CC2
inactive: [1]; at 1.2 µM -12% | [1]; at 3.7 µM -8% | [2]; at 1.2 µM -17% | [2]; at 3.7 µM -14% | [2]; at 11.0 µM 29% | [3]; at 1.2 µM 3% | [3]; at 3.7 µM 20% | [3]; at 11.0 µM 19% | [3]; at 33.0 µM 20% | [3]; at 100.0 µM 43% | [4]; at 1.2 µM 7% | [4]; at 3.7 µM 15% | [4]; at 11.0 µM 30% | [5]; at 1.2 µM -7% | [5]; at 3.7 µM 8% | [5]; [17] 11% | [6]; at 1.2 µM -6% | [6]; at 3.7 µM 6%
active: [1]; at 11.0 µM 79% | [1]; at 33.0 µM 99% | [1]; at 100.0 µM 99% | [2]; at 33.0 µM 98% | [2]; at 100.0 µM 98% | [4]; at 33.0 µM 98% | [4]; at 100.0 µM 99% | [5]; at 11.0 µM 76% | [5]; at 33.0 µM 98% | [5]; [18] 98% | [5]; at 50.0 µM 99% | [5]; at 100.0 µM 99%
